In PubChem BioAssay AID1159580 (chemical genetic matrix, 2015):
The whole screen tested about 5,500 compounds, of which about 2,000 (36%) were called active. Inconclusive results (about 18%) are left out. Cut-off read from the data, not from the text of the source: active = normalized growth mostly below about 0.91 (no sharp cut-off); inconclusive = no clear call, values can overlap the other calls; inactive = mostly above about 0.92. This is one part of the list.

Assay: chemical genetic growth profiling, strain panel (AID 1159580);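 note: tested at 20 µM; growth read once vehicle control cultures reached saturation at 30 °C; 1 = growth at the plate median or of vehicle wells; lower values mean less growth of the strain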
Details: S. cerevisiae deletion strains, growth OD

Measured: normalized growth

C[C@]12CC[C@@H](O)C[C@H]1CCc1ccccc12
inactive: locus YBR021W, strain FUR4, active compounds read low 0.967 | locus YBR229C, strain ROT2, active compounds read low 1.01 | locus YCL029C, strain bik1, active compounds read low 1 | locus YDL035C, strain GPR1, active compounds read low 1.01 | locus YDL074C, strain BRE1, active compounds read low 1.04 | locus YDL101C, strain DUN1, active compounds read low 1.01 | locus YDL185W, strain tfp1, active compounds read low 1.01 | locus YDL192W, strain arf1, active compounds read low 0.999 | locus YDR101C, strain arx1, active compounds read low 1.01 | locus YDR162C, strain NBP2, active compounds read low 1.04 | locus YDR318W, strain mcm21, active compounds read low 1 | locus YDR388W, active compounds read low 1.01 | locus YDR502C, strain sam2, active compounds read low 0.989 | locus YEL061C, strain CIN8, active compounds read low 1.02 | locus YER110C, active compounds read low 0.999 | locus YER155C, strain BEM2, active compounds read low 1.01 | locus YER167W, strain BCK2, active compounds read low 1.02 | locus YGL078C, strain dbp3, active compounds read low 0.966 | locus YGL086W, strain mad1, active compounds read low 0.989 | locus YGL248W, strain PDE1, active compounds read low 1 | locus YGR135W, strain pre9, active compounds read low 0.992 | locus YGR252W, strain gcn5, active compounds read low 0.94 | locus YHR030C, strain SLT2, active compounds read low 1.02 | locus YHR079C, strain IRE1 (second series), active compounds read low 0.997 | locus YHR094C, strain hxt1, active compounds read low 0.999 | locus YHR129C, strain ARP1, active compounds read low 1.02 | locus YHR200W, strain rpn10, active compounds read low 1.01 | locus YIL066C, strain RNR3, active compounds read low 1.05 | locus YIL073C, strain SPO22, active compounds read low 1.04 | locus YIL125W, strain kgd1, active compounds read low 0.996 | locus YIR030C, strain dcg1, active compounds read low 1.01 | locus YJL095W, strain BCK1, active compounds read low 1 | locus YJL134W, strain LCB3, active compounds read low 1.02 | locus YJL168C, strain set2, active compounds read low 1 | locus YJL187C, strain SWE1 (second series), active compounds read low 1 | locus YKL009W, strain mrt4, active compounds read low 1.01 | locus YKL068W, active compounds read low 1.01 | locus YKL085W, strain MDH1 (second series), active compounds read low 1.02 | locus YKL085W, strain MDH1, active compounds read low 1.02 | locus YKR001C, strain vps1, active compounds read low 0.977 | locus YLR039C, strain RIC1, active compounds read low 0.918 | locus YLR058C, strain SHM2, active compounds read low 1.02 | locus YLR102C, strain apc9, active compounds read low 1 | locus YLR262C, strain YPT6, active compounds read low 0.968 | locus YLR268W, strain sec22, active compounds read low 1 | locus YLR371W, strain rom2, active compounds read low 1.04 | locus YLR418C, strain cdc73, active compounds read low 0.973 | locus YML016C, strain PPZ1, active compounds read low 1.02 | locus YML032C, strain rad52, active compounds read low 0.99 | locus YML124C, strain tub3, active compounds read low 1 | locus YMR078C, strain ctf18, active compounds read low 1 | locus YMR223W, strain ubp8, active compounds read low 0.985 | locus YMR307W, strain GAS1, active compounds read low 1.07 | locus YNL067W, strain RPL9B, active compounds read low 1 | locus YNL233W, strain BNI4, active compounds read low 1.01 | locus YNL250W, strain rad50, active compounds read low 1.04 | locus YNL271C, strain bni1, active compounds read low 1.01 | locus YNL298W, strain CLA4, active compounds read low 0.989 | locus YNL307C, strain MCK1, active compounds read low 1 | locus YNR052C, strain pop2, active compounds read low 0.987 | locus YOL006C, strain TOP1, active compounds read low 1.09 | locus YOL012C, strain htz1 1.06 | locus YOL147C, strain pex11, active compounds read low 1.01 | locus YOR061W, strain CKA2, active compounds read low 1.03 | locus YOR069W, strain VPS5, active compounds read low 1.02 | locus YOR136W, strain idh2, active compounds read low 0.995 | locus YOR144C, strain elg1, active compounds read low 1 | locus YOR184W, strain ser1, active compounds read low 0.978 | locus YOR316C, strain cot1, active compounds read low 1 | locus YPL241C, strain CIN2, active compounds read low 1.02 | locus YPR119W, strain clb2, active compounds read low 1 | locus YPR141C, strain kar3, active compounds read low 1.02 | locus YPR163C, strain tif3, active compounds read low 1 | locus YPR167C, strain met16, active compounds read low 0.997 | strain wtn01, active compounds read low 0.99
